Measurements as given in PubChem BioAssay AID593 (National Center for Advancing Translational Sciences (NCATS), 2007).
Screen size: about 59,000 compounds; about 540 (0.92%) were called active. Roughly 33% stayed inconclusive and do not appear here. Rule as the data show it: active = max fluorescein-equivalent concentration above about 10 nM; inconclusive = between about 1.1 nM and that limit; inactive = weaker than that. Only a selection was taken, and actives are over-represented in it overall.

Experiment: qHTS Assay for Spectroscopic Profiling in Fluorescein Spectral Region
Conditions: Compound autofluorescence, 480/540 nm; max fluorescein-equivalent concentration: active compounds read high; outcome: fluorescein-equivalent
Description: NIH Molecular Libraries Screening Centers Network [MLSCN]
NIH Chemical Genomics Center [NCGC]
Occasionally, the artifactual effect may originate from the compound's own spectral or other biophysical properties which generally tend to track its assay concentration. Pre-screening/profiling the library with respect to the compounds' spectral properties should help one exclude false positives early on. While the most informative fluorescent profiling data set is obtained by performing a full excitation and emission scan of each well by using a monochromator-based plate reader, such an approach is practical only on a very limited scale as scanning each well requires long time. An alternative approach, applied here, is to perform plate reader scans using selected excitation and emission wavelength pairs to generate a multidimensional relational database that correlates compound concentration and the respective relative fluorescence intensity at a given wavelength set. A standard curve of fluorescein present on each plate as six-point concentration series, was used to compute a normalized fluorescence response, termed dye-equivalent concentration, for each compound at each concentration.
NCGC Assay Protocol Summary:
100 mM Tris buffer, pH 8.0
The wells in columns 1 through 4 of a Kalypsys polypropylene 1536-well compound plate were filled with standard solutions of fluorophore corresponding to the spectral region of interest. Solutions of Fluorescein were placed in the following wells: Q1, R1: 3 mM, Q2, R2: 300 uM, Q3, R3: 30 uM, Q4, R4: zero (DMSO), S1, T1: 3 uM, S2, T2: 900 nM, S3, T3: 300 nM, S4, T4: zero (DMSO).
Six uL of buffer were dispensed to 1536-well Greiner black plates. Compounds and dye standards (23 nL) were transferred via Kalypsys PinTool. The plates were incubated for 15 min at room temperature, and then read on ViewLux (Perkin-Elmer) High-throughput CCD imager using 480 nm and 540 nm excitation and emission filter set.
Keywords: NIH Roadmap, MLSCN, MLI, MLSMR, qHTS, NCGC, Fluorescein, Fluorescent Profiling.

| SMILES | max fluorescein-equivalent concentration |
| --- | --- |
| COc1ccc(-c2nc(CS(=O)CC(=O)N3CCC4(CC3)OCCO4)c(C)o2)cc1 (stereo not given) | inactive |
| CCC(=NCc1ccco1)c1c(O)n(Cc2ccccc2)c(=O)[nH]c1=O | inactive |
| CC(C)CCC1(CCN)C(=O)NC(=O)NC1=O | inactive |
| CCN1C[C@@]2(COC)CC[C@H](OC)[C@]34[C@@H]1[C@]1(OCO[C@@]15C[C@@H](OC)C1C[C@H]3[C@H]5[C@@H]1OC)[C@H](O)[C@@H]24 | inactive |
| CN1C2C=C(N(C(=O)c3ccc(Cl)cc3)c3ccccc3)CC1CC2 (stereo not given) | 10 nM (active) |
